Reference: PubChem BioAssay (EPA / NIEHS)
The source made the active and inactive calls. How the source made its calls: active means hit-call score of the fitted dose curve at least 0.9, where 1 is the maximum; inactive means score below 0.9.

Legend:
Settings in all cases: mRNA level, 48 h; actives raise or lower the signal
[1] = read-out: Lipase C (LIPC), LIPC (gene 3990); assay: LTEA_HepaRG_LIPC: Life Technologies and Expression Analysis (LTEA) Assay for Lipase C (LIPC) using HepaRG (AID 2283514)
How it was run: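 In this multiplexed gene-expression screen, human HepaRG cultures received test chemicals for 48 h across eight concentrations with 100 uM highest, in duplicate. Values reflect LIPC mRNA induction or suppression versus DMSO vehicle, from normalized qRT-PCR.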

[2] = read-out: Lipoprotein lipase (LPL), LPL (gene 4023); assay: LTEA_HepaRG_LPL: Life Technologies and Expression Analysis (LTEA) Assay for Lipoprotein lipase (LPL) using HepaRG (AID 2283515)
How it was run: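 Concentration-response testing used half-log steps from 100 uM in 0.5% DMSO on human HepaRG cells, 48 h, duplicate wells. Phenobarbital 1 mM served as induction control; LPL mRNA was normalized to ACTB, GAPDH, POLR2A.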

[3] = read-out: MicroRNA 122 (MIR122), gene 406906; assay: LTEA_HepaRG_MIR122: Life Technologies and Expression Analysis (LTEA) Assay for MicroRNA 122 (MIR122) using HepaRG (AID 2283516); further: the transcript read is the microRNA miR-122
How it was run: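 Expression measured by microfluidic qRT-PCR with three housekeeping genes for normalisation, after 48 h treatment of HepaRG cultures. Eight concentrations (top 100 uM, half-log steps, 0.5% DMSO vehicle) in duplicate; gain or loss fitted relative to vehicle.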

[4] = read-out: matrix metalloproteinase-10 (MMP10), MMP10 (gene 4319); assay: LTEA_HepaRG_MMP10: Life Technologies and Expression Analysis (LTEA) Assay for matrix metalloproteinase-10 (MMP10) using HepaRG (AID 2283517)
How it was run: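 In differentiated HepaRG cultures kept in 0.5% DMSO, test chemicals act for 48 h over an eight-point range with a top dose of 100 uM. Expression is then quantified by TaqMan RT-PCR against ACTB, GAPDH and POLR2A.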

MYC, MYC (gene 4609) = assay: LTEA_HepaRG_MYC: Life Technologies and Expression Analysis (LTEA) Assay for MYC using HepaRG (AID 2283518)
How it was run: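 Expression changes were scored by TaqMan qRT-PCR with ACTB, GAPDH and POLR2A normalization. Cultures in serum-free induction medium received duplicate 8-point concentration series, highest 100 uM, for 48 h; DMSO (0.5%) served as baseline.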

[5] = read-out: matrix metalloproteinase-3 (MMP3), MMP3 (gene 4314); assay: LTEA_HepaRG_MMP3: Life Technologies and Expression Analysis (LTEA) Assay for matrix metalloproteinase-3 (MMP3) using HepaRG (AID 2283519)
How it was run: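 Human liver HepaRG cultures received chemicals (top concentration 100 uM, 0.5% DMSO) for 48 h in duplicate. MMP3 mRNA induction or loss was then assessed via TaqMan qRT-PCR with housekeeping-gene normalisation.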

[6] = read-out: Paternally Expressed 10 (PEG10), PEG10 (gene 23089); assay: LTEA_HepaRG_PEG10: Life Technologies and Expression Analysis (LTEA) Assay for Paternally Expressed 10 (PEG10) using HepaRG (AID 2283520)
How it was run: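 PEG10 transcript measured by Fluidigm qRT-PCR, normalized to three housekeeping genes, in HepaRG cells treated 48 h (highest 100 uM, half-log steps, 0.5% DMSO vehicle). Cells plated 48 h before switching to serum-free induction medium.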

[7] = read-out: Nuclear factor NF-kappa-B p105 subunit (Homo sapiens) (UniProt P19838); assay: LTEA_HepaRG_NFKB1: Life Technologies and Expression Analysis (LTEA) Assay for Nuclear Factor Kappa B Subunit 1 (NFKB1) using HepaRG (AID 2283521);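 further: differentiated human HepaRG liver cells in serum-free induction medium; TaqMan qRT-PCR transcript normalised to ACTB GAPDH and POLR2A housekeeping genes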
How it was run: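 HepaRG, 48 h exposure; 8-pt half-log series from 100 uM in 0.5% DMSO; duplicates. Readout: NFKB1 mRNA by qRT-PCR (Fluidigm arrays), housekeeping-normalized. Gain/loss fit vs DMSO baseline.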

[8] = read-out: Protein phosphatase 2A (PPP2R4), PTPA (gene 5524); assay: LTEA_HepaRG_PPP2R4: Life Technologies and Expression Analysis (LTEA) Assay for Protein phosphatase 2A (PPP2R4) using HepaRG (AID 2283522)
How it was run: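 Expression was quantified by Fluidigm qRT-PCR normalised to three housekeeping genes after 48 h treatment. Human HepaRG cells received an 8-point series from 100 µM downward by half-logs, in duplicate with 0.5% DMSO vehicle and 1 mM phenobarbital as induction control.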

[9] = read-out: Phosphatase and tensin (PTEN), PTEN (gene 5728); assay: LTEA_HepaRG_PTEN: Life Technologies and Expression Analysis (LTEA) Assay for Phosphatase and tensin (PTEN) using HepaRG (AID 2283523)
How it was run: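 Expression of PTEN is quantified in the human liver line HepaRG following two days of dosing (top concentration 100 uM, half-log dilutions, 0.5% DMSO). Values derive from bidirectional curve fitting relative to DMSO controls.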

[10] = read-out: solute carrier (SLC22A1), SLC22A1 (gene 6580); assay: LTEA_HepaRG_SLC22A1: Life Technologies and Expression Analysis (LTEA) Assay for solute carrier (SLC22A1) using HepaRG (AID 2283524);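 on AC50: differentiated human HepaRG liver cells in serum-free induction medium; TaqMan qRT-PCR normalized to ACTB GAPDH and POLR2A housekeeping genes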
How it was run: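 Transcript induction or suppression of SLC22A1 in human HepaRG cultures is scored after 48 h chemical treatment, with DMSO (0.5%) as baseline for bidirectional fitting. Concentrations span eight half-log points topping at 100 uM.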

[11] = read-out: NAD(P)H dehydrogenase [quinone] 1 (NQO1), NQO1 (gene 1728); assay: LTEA_HepaRG_NQO1: Life Technologies and Expression Analysis (LTEA) Assay for NAD(P)H dehydrogenase [quinone] 1 (NQO1) using HepaRG (AID 2283526)
How it was run: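 NQO1 transcript induction or loss measured by TaqMan qRT-PCR, referenced to three housekeeping genes and fitted bidirectionally against 0.5% DMSO. HepaRG cultures exposed 48 h, duplicate, eight-point half-log series, top 100 uM.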

[12] = read-out: Nuclear factor erythroid 2-related factor 2 (Homo sapiens) (UniProt Q16236); assay: LTEA_HepaRG_NFE2L2: Life Technologies and Expression Analysis (LTEA) Assay for Nuclear factor erythroid 2-related factor 2 (NFE2L2) Transcription Factor using HepaRG (AID 2283527);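 further: TaqMan qRT-PCR transcript level normalised to ACTB GAPDH and POLR2A housekeeping genes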
How it was run: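 Human liver HepaRG line treated in duplicate for 48 h with an eight-point series topping at 100 uM. Gene expression of NFE2L2 by qRT-PCR, bidirectionally fitted against the vehicle control.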

[13] = read-out: succinate dehydrogenase complex iron sulfur subunit B (SDHB), SDHB (gene 6390); assay: LTEA_HepaRG_SDHB: Life Technologies and Expression Analysis (LTEA) Assay for succinate dehydrogenase complex iron sulfur subunit B (SDHB) using HepaRG (AID 2283528)
How it was run: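 Readout is SDHB transcript level by qRT-PCR, normalised to three housekeeping genes and fitted bidirectionally against 0.5% DMSO vehicle. Human HepaRG cells were treated for 48 h at up to 100 uM.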

[14] = read-out: Signal transducer and activator of transcription 3 (Homo sapiens) (UniProt P40763); assay: LTEA_HepaRG_STAT3: Life Technologies and Expression Analysis (LTEA) Assay for Signal transducer and activator of transcription (STAT3) using HepaRG (AID 2283529)
How it was run: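 In this transcriptional endpoint, HepaRG cultures receive test chemicals at up to 100 uM for 48 h, tested in duplicate. STAT3 mRNA is normalized to ACTB, GAPDH and POLR2A.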

[15] = read-out: solute carrier (SLCO1B1), SLCO1B1 (gene 10599); assay: LTEA_HepaRG_SLCO1B1: Life Technologies and Expression Analysis (LTEA) Assay for solute carrier (SLCO1B1) using HepaRG (AID 2283530)
How it was run: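 Human HepaRG cultures treated for 48 h with an eight-concentration half-log series topping at 100 uM; SLCO1B1 measured by qRT-PCR and fitted bidirectionally relative to DMSO.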

[16] = read-out: sulfotransferase 2A1 (SULT2A1), SULT2A1 (gene 6822); assay: LTEA_HepaRG_SULT2A1: Life Technologies and Expression Analysis (LTEA) Assay for sulfotransferase 2A1 (SULT2A1) using HepaRG (AID 2283531)
How it was run: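 Gene-expression endpoint in a human liver cell line: SULT2A1 mRNA change after 48 h chemical treatment, curves fitted in both directions relative to 0.5% DMSO vehicle. Concentrations spanned eight half-log steps from 100 uM.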

[17] = read-out: Transforming Growth Factor (TGFB1), TGFB1 (gene 7040); assay: LTEA_HepaRG_TGFB1: Life Technologies and Expression Analysis (LTEA) Assay for Transforming Growth Factor (TGFB1) Transporter using HepaRG (AID 2283533)
How it was run: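 Eight-point concentration-response (max 100 uM, half-log) in HepaRG under serum-free induction conditions, 48 h. TGFB1 mRNA by qRT-PCR, housekeeping-normalized.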

[18] = read-out: Pyruvate Dehydrogenase Kinase 4 (PDK4), PDK4 (gene 5166); assay: LTEA_HepaRG_PDK4: Life Technologies and Expression Analysis (LTEA) Assay for Pyruvate Dehydrogenase Kinase 4 (PDK4) using HepaRG (AID 2283525)
How it was run: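 Eight-point, half-log concentration series (max 100 uM, 0.5% DMSO) applied to differentiated HepaRG cells for 48 h in duplicate. Endpoint: PDK4 mRNA induction or repression by qRT-PCR against DMSO baseline.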

[19] = read-out: Transforming Growth Factor (TGFA), TGFA (gene 7039); assay: LTEA_HepaRG_TGFA: Life Technologies and Expression Analysis (LTEA) Assay for Transforming Growth Factor (TGFA) using HepaRG (AID 2283532)
How it was run: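 Gene expression of TGFA was quantified by qRT-PCR after human HepaRG cells were treated for 48 h with test chemicals (eight concentrations, highest 100 uM, 0.5% DMSO). Activity in either direction was fitted relative to DMSO.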

Measured: AC50

Chain of Nuclear factor erythroid 2-related factor 2 (Homo sapiens) (Q16236 whole entry, looked up): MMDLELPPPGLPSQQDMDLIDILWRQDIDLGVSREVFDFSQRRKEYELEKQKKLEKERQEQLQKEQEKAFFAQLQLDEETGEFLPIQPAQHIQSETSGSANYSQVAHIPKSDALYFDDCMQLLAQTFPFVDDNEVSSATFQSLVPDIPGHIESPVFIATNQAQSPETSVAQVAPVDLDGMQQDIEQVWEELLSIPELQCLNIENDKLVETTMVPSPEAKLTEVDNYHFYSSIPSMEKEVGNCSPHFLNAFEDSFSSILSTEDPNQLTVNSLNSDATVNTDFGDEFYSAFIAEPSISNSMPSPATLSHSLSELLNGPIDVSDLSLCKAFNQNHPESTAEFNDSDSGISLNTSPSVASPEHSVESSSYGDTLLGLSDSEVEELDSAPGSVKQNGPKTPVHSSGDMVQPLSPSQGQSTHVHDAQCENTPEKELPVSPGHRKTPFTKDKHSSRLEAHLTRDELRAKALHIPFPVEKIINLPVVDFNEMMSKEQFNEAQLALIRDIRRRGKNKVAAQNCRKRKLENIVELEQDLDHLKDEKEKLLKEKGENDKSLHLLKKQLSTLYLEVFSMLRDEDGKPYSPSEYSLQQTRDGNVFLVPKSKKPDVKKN
Chain of Signal transducer and activator of transcription 3 (Homo sapiens) (P40763 whole entry, looked up): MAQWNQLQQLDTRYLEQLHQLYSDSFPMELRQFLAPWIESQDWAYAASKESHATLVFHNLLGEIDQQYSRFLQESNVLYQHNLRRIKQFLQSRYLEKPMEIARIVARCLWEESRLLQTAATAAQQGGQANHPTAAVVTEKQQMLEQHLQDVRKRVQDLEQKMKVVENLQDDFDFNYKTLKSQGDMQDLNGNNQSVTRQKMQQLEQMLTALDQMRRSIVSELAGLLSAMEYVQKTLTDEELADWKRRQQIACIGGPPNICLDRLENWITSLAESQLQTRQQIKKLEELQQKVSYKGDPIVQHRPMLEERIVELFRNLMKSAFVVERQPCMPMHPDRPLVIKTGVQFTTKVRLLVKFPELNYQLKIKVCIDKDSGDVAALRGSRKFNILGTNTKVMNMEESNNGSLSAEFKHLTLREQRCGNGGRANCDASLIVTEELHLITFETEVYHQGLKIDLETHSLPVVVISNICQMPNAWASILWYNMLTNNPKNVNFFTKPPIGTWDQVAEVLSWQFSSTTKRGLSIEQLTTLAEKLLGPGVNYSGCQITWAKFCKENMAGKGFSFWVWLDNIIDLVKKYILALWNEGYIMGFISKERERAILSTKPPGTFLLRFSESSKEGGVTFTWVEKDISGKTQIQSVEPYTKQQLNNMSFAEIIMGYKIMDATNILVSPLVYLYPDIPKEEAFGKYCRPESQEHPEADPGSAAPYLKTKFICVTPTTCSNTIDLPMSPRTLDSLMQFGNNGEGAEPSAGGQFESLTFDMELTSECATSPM
Chain of Nuclear factor NF-kappa-B p105 subunit (Homo sapiens) (P19838 whole entry, looked up): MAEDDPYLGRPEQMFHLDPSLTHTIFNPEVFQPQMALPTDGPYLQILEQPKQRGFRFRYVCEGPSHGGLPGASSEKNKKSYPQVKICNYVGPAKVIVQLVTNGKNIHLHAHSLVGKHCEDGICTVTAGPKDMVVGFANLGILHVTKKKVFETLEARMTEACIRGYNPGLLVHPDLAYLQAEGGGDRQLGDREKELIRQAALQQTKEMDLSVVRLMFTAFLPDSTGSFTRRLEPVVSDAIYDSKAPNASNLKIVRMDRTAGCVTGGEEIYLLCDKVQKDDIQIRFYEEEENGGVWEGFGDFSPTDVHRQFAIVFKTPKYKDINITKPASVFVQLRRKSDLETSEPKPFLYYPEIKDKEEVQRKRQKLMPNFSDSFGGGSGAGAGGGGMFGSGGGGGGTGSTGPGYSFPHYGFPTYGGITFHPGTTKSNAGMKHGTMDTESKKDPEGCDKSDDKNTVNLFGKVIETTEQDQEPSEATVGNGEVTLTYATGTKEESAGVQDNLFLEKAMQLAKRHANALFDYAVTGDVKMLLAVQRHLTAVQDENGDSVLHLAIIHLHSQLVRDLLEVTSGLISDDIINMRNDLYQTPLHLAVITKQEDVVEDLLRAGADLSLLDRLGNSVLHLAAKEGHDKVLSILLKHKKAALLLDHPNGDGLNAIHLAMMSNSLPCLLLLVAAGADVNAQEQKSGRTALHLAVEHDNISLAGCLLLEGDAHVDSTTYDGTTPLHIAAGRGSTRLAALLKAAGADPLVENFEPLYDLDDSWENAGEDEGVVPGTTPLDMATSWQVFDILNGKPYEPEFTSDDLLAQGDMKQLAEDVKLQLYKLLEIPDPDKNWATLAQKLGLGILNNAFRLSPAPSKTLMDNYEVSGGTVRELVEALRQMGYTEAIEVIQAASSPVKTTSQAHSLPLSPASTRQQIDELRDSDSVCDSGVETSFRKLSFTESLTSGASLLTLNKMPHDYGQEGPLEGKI

CCc1cccc(CC)c1N(COC)C(=O)CCl
not listed: [18] | [19]
inactive: all other assays above

C[N+]1(C)CCCCC1
not listed: [18] | [19]
inactive: all other assays above

CCOP(=S)(OCC)OC(Cl)C(Cl)(Cl)Cl (stereo not given)
not listed: [18] | [19]
inactive: all other assays above

CCC(=NOC/C=C/Cl)C1=C(O)CC(C2CCOCC2)CC1=O (stereo not given)
inactive: all assays above

CC1(C(=O)Nc2ccc(O)c(Cl)c2Cl)CCCCC1
not listed: [18] | [19]
inactive: all other assays above

S=C1NCCN1
active: [15] 240 nM
not listed: [18]
inactive: all other assays above

C#CCC1=C(C)C(OC(=O)C2C(C=C(C)C)C2(C)C)CC1=O (stereo not given)
active: [5] 81.9 µM | [10] 74.1 µM | [18] 9.87 µM | [13] 9.87 µM
not listed: [7]
inactive: all other assays above
